# Most compounds without a hit are left out; they make up all but 2% or so of the library.
# Rango dissoc inh: inhibition of RanGTP-driven Rango-importin beta dissociation | Biochemical FRET Rango-importin beta, RanGTP-induced dissociation | Potency, µM (highest dose often 46.1 µM) | hit rate 0.071% among 340,000; calls by dose curve; further: nearly all actives have a fitted effect of over 45% in size
#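 Rango FRET biosensor (snurportin-1 IBB flanked by N-terminal EYFP and C-terminal CFP10) at 0.1 uM, with 0.25 uM importin beta in PBS, 1mM DTT, 0.02% Tween-20, 0.1% BSA. 0.6 uM Ran, 2mM GTP and 0.2 uM RCC1 were then added for 45 min at room temperature. Inhibition read as loss of FRET rise.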
# TDP43 rescue: rescues yeast growth from TDP-43 toxicity; Potency, µM (series often up to 46.1 µM), actives largely listed as activators; hit rate 1.8% among 410,000; TDP-43 expressing yeast growth rescue, BacTiter-Glo, 24 h; further: nearly all actives have a fitted effect of over 50% in size
#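 Yeast expressing TDP-43 (pregrown in raffinose, seeded at OD600=0.02 in galactose medium) exposed to compounds 24 hr at 30 deg C. Growth read by BacTiter-Glo luminescence; rescue of toxicity appears as increased signal.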
# ASM inhibitor: human S-ASM enzyme inhibition; P17405; Potency, µM (series often up to 57.5 µM), actives largely listed as inhibitors; placental ASM, HMU-PC fluorogenic substrate, 60 min; hit rate 0.006% among 340,000
#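 Fluorogenic HMU-PC substrate (9 uM final) is turned over by placental ASM in 60 min at 37 C after a 10 min compound preincubation. Reaction ended by alkaline stop (pH 10), with fluorescence read at 386/447 nm.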
# Rango complex inh: Rango-importin beta binding inhibition; Q14974; Rango CFP/YFP FRET sensor + importin beta, 45 min; Potency, µM (doses to about 92.2 µM); hit rate 0.031% among 340,000; AID 540263; calls by dose curve; further: nearly all actives have a fitted effect of over 15% in size
# Target sequence (Q14974 whole entry, looked up): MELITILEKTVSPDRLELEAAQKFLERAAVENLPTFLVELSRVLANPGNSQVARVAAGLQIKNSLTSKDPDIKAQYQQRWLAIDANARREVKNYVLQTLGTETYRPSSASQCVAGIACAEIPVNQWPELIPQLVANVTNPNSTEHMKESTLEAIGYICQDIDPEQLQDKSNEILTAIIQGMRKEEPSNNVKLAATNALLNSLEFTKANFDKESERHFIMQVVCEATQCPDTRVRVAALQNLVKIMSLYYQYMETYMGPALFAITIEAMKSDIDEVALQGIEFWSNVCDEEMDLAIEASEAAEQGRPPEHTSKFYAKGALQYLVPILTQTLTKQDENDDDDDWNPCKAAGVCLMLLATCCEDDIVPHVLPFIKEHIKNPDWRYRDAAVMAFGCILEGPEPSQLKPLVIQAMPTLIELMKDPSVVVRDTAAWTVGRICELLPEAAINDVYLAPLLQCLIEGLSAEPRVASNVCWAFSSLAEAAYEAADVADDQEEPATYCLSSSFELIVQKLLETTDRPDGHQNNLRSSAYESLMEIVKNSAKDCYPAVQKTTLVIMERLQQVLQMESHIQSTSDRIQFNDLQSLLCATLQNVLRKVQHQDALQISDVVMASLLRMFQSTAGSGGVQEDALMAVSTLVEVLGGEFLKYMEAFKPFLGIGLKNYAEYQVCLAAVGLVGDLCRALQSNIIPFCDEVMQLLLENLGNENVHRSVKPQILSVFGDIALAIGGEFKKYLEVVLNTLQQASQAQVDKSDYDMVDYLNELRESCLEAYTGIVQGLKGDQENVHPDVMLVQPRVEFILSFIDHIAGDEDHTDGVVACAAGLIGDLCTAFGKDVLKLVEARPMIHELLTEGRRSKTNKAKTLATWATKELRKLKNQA
#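 FRET biosensor Rango (snurportin 1 IBB between N-terminal EYFP and C-terminal Cerulean), 50 nM in PBS/1 mM DTT/0.02% Tween-20/0.1% BSA, preincubated 5 min RT with compound; 0.125 microM importin beta added, 45 min RT, CFP/YFP FRET ratio read.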
# Abeta yeast res: restores growth of yeast expressing A-beta42 peptide; hit rate 0.063% among 410,000; yeast expressing A-beta42, growth rescue, OD600, 48 h; response scale: 0% DMSO, 100% iron-clioquinol control; Potency, µM (series often up to 46.1 µM), actives largely listed as activators; further: nearly all actives have a fitted effect of over 55% in size
#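 Yeast growth medium received pinned compounds, then yeast cells expressing toxic A-beta were added; plates incubated at 30 C for 48 hr. Growth read as absorbance at 600 nm, normalized to DMSO and equimolar FeCl3 plus clioquinol controls.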
# aSyn yeast inh: rescues yeast growth from alpha-synuclein toxicity; Yeast expressing alpha-synuclein, growth rescue, BacTiter-Glo, 24 h; Potency, µM (top dose mostly 46.1 µM), usual class: activators; hit rate 0.14% among 370,000; AID 652106; further: nearly all actives have a fitted effect of over 65% in size
#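 Rescue of yeast growth: cells expressing toxic alpha-synuclein, induced in galactose at OD600 0.02, incubated with compound 24 h at 30 C. ATP luminescence quantified growth; inhibitors of toxicity appear as activators.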
# A number is an active result; n = inactive; u = inconclusive; x = not tested or not shown; [ ] = another dose, or the depositor's remark. Unless noted, the call rests on the fitted dose curve; in most records, active means well fitted curve in the direction sought with a large enough effect; inconclusive means small, poorly fitted or top-dose-only effect, or another doubt; inactive means no such curve, though single readings can be large; an effect the other way counts as inactive or inconclusive.
SMILES,Rango dissoc inh,TDP43 rescue,ASM inhibitor,Rango complex inh,Abeta yeast res,aSyn yeast inh
C=C1C=C(C(F)F)n2ncc(C(=O)NCc3ccc(OC)cc3)c2N1,x,x,x,x,x,n
CC1(Cc2ccc(F)c(Cl)c2)C(=O)Nc2c(Cl)cccc21 (stereo not given),x,22.4µM,x,x,n,3.55µM
CC(=O)Nc1ccc(S(=O)(=O)N(CC(=O)O)Cc2ccccc2)cc1,n,n,n,n,n,n
Cc1cccc(Nc2c3c(nc4nncn24)CCC3)c1C,x,u,x,x,n,x
O=C(O)c1cccc(N/N=C/c2ccc(F)c(F)c2)c1,n,25µM,n,n,n,n
COc1ccc2ccccc2c1/C=N/Nc1cccc(C(=O)O)c1,n,20µM,n,n,n,n
O=C(NC(=S)Nc1ccccc1O)c1cncc(Br)c1,n,n,n,n,u,18µM
CC1CC1C(=O)Nc1nc(-c2ccccc2)cs1 (stereo not given),n,18µM,n,n,n,n
CC(C)c1ccc(C(=O)CC2(O)C(=O)N(CCc3ccccc3)c3ccc(Cl)cc32)cc1 (stereo not given),x,n,x,x,n,x
CCn1c(SCc2nc(-c3ccccc3)no2)nnc1-c1cccs1,n,13µM,n,n,n,n
Cc1cc([N+](C)(C)C)cc(C)c1/C=C/c1ccnc2ccccc12,x,x,x,x,x,n
CCCN1CCN(CC2=C(C(=O)OCC)C(c3cccc(OC)c3OC)NC(=O)N2)CC1 (stereo not given),x,n,x,x,n,x
CCNC(=O)C(=O)N/N=C/c1cc([N+](=O)[O-])ccc1O,n,20µM,n,n,n,u
O=C(CSCc1ccccc1)Nc1cc([N+](=O)[O-])ccc1F,n,11µM,n,n,n,n
O=C(COc1cccnc1[N+](=O)[O-])Nc1ccccc1Sc1ccccc1,n,14.1µM,n,n,n,n
O=C(CSc1ncnc2sc3c(c12)CCCC3)c1ccco1,n,10µM,n,n,n,n
O=C1CC(c2ccccc2)=NO1,n,10µM,n,n,n,16µM
O=C(NCCc1csc(-c2ccc(C(F)(F)F)cc2)n1)c1ccc(F)c(F)c1,x,25µM,x,x,n,n
O=C(Nc1ccc(F)cc1)c1ccc(CSc2ccc(Cl)cc2)o1,n,n[1.82 µM],n,n,u,n
COc1ccc2ncc(S(=O)(=O)c3ccccc3)c(N3CCC4(CC3)OCCO4)c2c1,n,18µM,n,n,n,n
N/C(Cc1ccc(Cl)cc1)=N\OC(=O)c1ccc2ccccc2c1,n,6.3µM,n,n,n,n
O=C(COc1ccc2ccccc2c1)Nc1ccc(O)c(-c2nc3ccccc3o2)c1,x,x,x,x,x,n
Cn1cc(S(=O)(=O)c2ccc(Cl)cc2)c(=O)c2cc(F)c(N3CCOCC3)cc21,x,n,x,x,n,x
Cc1ccccc1NC(=O)C1C2C=CC(C3CC23)C1C(=O)O (stereo not given),n,11.2µM,n,n,n,n
NS(=O)(=O)c1cccc(NC(=O)COC(=O)c2cc(Cl)ccc2[N+](=O)[O-])c1,n,n,n,n,n,n
SMILES,Rango dissoc inh,TDP43 rescue,ASM inhibitor,Rango complex inh,Abeta yeast res,aSyn yeast inh
COc1cccc(C(=O)Nc2ccc(Cl)c(-c3nc4ccccc4[nH]3)c2)c1,x,n,x,x,n,x
Cc1nc2ccccn2c1C(=O)CSc1ccc(Cl)cc1Cl,n,u,n,n,n,n
O=C(c1cc(COc2ccc(F)cc2Cl)on1)N1CCN(C2CCCCC2)C(=O)C1,n,20µM,n,n,n,n
CCNc1nc(-c2sc(NC(=O)C(C)(C)C)nc2C)c(-n2cc(-c3ccccc3)nn2)s1,x,28µM,x,x,n,n
COc1ccc(/C=C/C(=O)NC(=S)NNC(=O)c2ccco2)cc1,n,u,n,n,7.1µM,n
CN(C)S(=O)(=O)Oc1cccc(C(=O)Nc2ccc(Cl)cc2)c1,n,22µM,n,n,n,n
CC(C)(C)c1csc(NC(=O)c2cccs2)n1,n,16µM,n,n,n,n
COc1ccc(-c2noc(CSc3nnc(Cc4ccccc4)n3-c3ccc(F)cc3)n2)cc1,x,35µM,x,x,n,x
O=C(c1cccs1)N1CCc2c([nH]c3ccccc23)C1c1ccccn1 (stereo not given),n,u,n,u,n,n
CCNC(=O)Nc1cc(OC)c(OC)cc1C(=O)O,n,n,n,n,n,n
Cc1ccc(Nc2ncc(C(=O)N3CCN(c4ccc(F)cc4)CC3)c3ccccc23)cc1Cl,x,12.6µM,x,x,n,x
O=C(CC(=O)c1cc(Cl)ccc1O)c1ccccc1,n,10µM,n,n,n,u
CC(=O)c1ccc(NC(=O)CCc2c(C)nc3c(c(C)nn3-c3ccc(C)cc3)c2C)cc1,x,n,x,x,n,x
Cc1ccc2cc(F)c(F)c(F)c2n1,x,u,x,x,n,n
Cc1ccc2oc(C(=O)Nc3ccc(S(=O)(=O)Nc4ncccn4)cc3)cc(=O)c2c1,x,n,x,x,n,x
COc1ccc(CCNC(=O)Cn2cc(S(=O)(=O)Cc3cccc(Cl)c3)c3ccccc32)cc1OC,x,n,x,x,n,x
COC(=O)c1ccccc1NC(=S)NC(=O)COc1ccccc1Cl,n,n,n,n,n,n
CCOc1ccc(-c2nc(CSCC(=O)N3CCN(c4cccc(C(F)(F)F)c4)CC3)c(C)o2)cc1,x,n,x,x,n,x
Cc1cc(Nc2ccc(Cl)cc2)n(-c2ccccc2)n1,n,10µM,n,n,n,n
CCCCCC(=O)c1c(C)[nH]c(C(=O)OCC)c1C,n,n,n,n,n,n
Cc1cccc(Nc2ncc3c(n2)CC(c2ccco2)CC3=O)c1 (stereo not given),u,u,n,n,n,n
COc1ccc(N2CCC(CNC(=S)Nc3ccc(C)cc3C)C2)cc1 (stereo not given),n,u,n,n,22.4µM,n
Oc1cc(O)c(/C=C/c2ccnc3ccccc23)c(O)c1,x,x,x,x,x,n
CCc1cc(=O)oc2cc(OCC(=O)OC)c(Cl)cc12,n,11µM,n,n,n,n
COc1cccc(CNC(=O)C(C)n2ncn3cccc3c2=O)c1OC (stereo not given),x,n,x,x,n,x
O=C(c1cc(-c2ccc(O)cc2)on1)N1CCN(c2ccc(F)cc2)CC1,n,16µM,n,n,u,n
Cc1ccc(-n2c(SCC(=O)N3CCCc4ccccc43)nc3c([nH]c4ccccc43)c2=O)cc1,x,n,x,x,n,x
c1ccc(-c2nc(-n3ccnc3)nc(-n3ccnc3)n2)cc1,n,u,n,n,n,x
O=C(O)c1ccc(Nc2nc(-c3ccccc3)cs2)cc1,n,n,n,n,n,n
Cc1ccc(-c2nc3ccc(Cl)cn3c2Cc2cccc(Cl)c2)cc1,x,20µM,x,x,n,n

# Source: PubChem BioAssay
